In the supplement of paper PMC6555819 one finds PBM binding z-score data, which are given here for 39 sequences.

The first assay deals with PPARg:RXRa 90nM:30nM, anti-RXR (NR concentration 90 nM, RXRa partner concentration 30 nM). The assay is described as follows: PBM binding z-score (relative to random genomic background probes); higher = stronger binding; sequences stand for … in GC…GCGATTGACAGCGTAGAATGAAGG
The procedure, abridged: (§1)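 Each nuclear receptor dimer, without ligand, was incubated for 1 h on custom Agilent 4×180K protein-binding microarrays. Binding was detected with antibodies against each partner (one per run), and scanned fluorescence was regression-normalized. The binding z-scores are referenced to random human genomic background probes.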
Consider CGAACTAGGTAACCAGGACAGTGAAGAGGTTGGA, for which the PBM binding z-score amounted to 0.958.

The sequence CGAACTAGGTCAAAGGACAGTTAAAGGCGACGTA returned a PBM binding z-score of 9.57.

As to CGAACTAGGTCAAAGGACAGTGCAAGGCGACGTA, the PBM binding z-score turned out to be 9.07.

Consider CGAACTAGGTTACCAGGACAGTGAAGAGGTTGGA, for which the PBM binding z-score was determined as 2.52.

In the case of CGAACTAGGTCACCAGGAGAGTGAAGAGGTTGGA, the PBM binding z-score was determined as 6.24.

As for ATATGTAGGTTAGGGTCATCCAGAAAGTAGGGAA, the PBM binding z-score is 6.67.

For CGAACTAGGTCACCCGGACAGTGAAGAGGTTGGA, the PBM binding z-score was 6.25.

Sequence ATATGTAGGTTTGGGTCATTCAGAAAGTAGGGAA displayed a PBM binding z-score of 2.29.

Take CGAACTAGGTCAAAGGACAGGGAAAGGCGACGTA: the PBM binding z-score came out at 9.16.

The sequence CGAACTAGGTCACAGGACAGTGAAAGGCGACGTA gave a PBM binding z-score of 7.31.

Sequence CGAAATAGGTCACCAGGACAGTGAAGAGGTTGGA displayed a PBM binding z-score of 6.97.

The sequence CGAACTAGGTCGAAGGACAGTGAAAGGCGACGTA gave a PBM binding z-score of 5.61.

Regarding CGAACTAGTTCAAAGGACAGTGAAAGGCGACGTA, the PBM binding z-score stood at 3.25.

ATATGTAGGTTATGGTCATTCAGAAAGTAGGGAA had a PBM binding z-score of 3.32.

CGAACTAGGTTAAAGGACAGTGAAAGGCGACGTA registered a PBM binding z-score of 8.79.

In turn, CGAACTAGGTCAAAGGACAGAGAAAGGCGACGTA yielded a PBM binding z-score of 9.91.

In the case of CGAACTAGGTCACCAGGACAGTGATGAGGTTGGA, the PBM binding z-score came to 6.58.

For ATATGTAGGTTAGGGTCATGCAGAAAGTAGGGAA, the PBM binding z-score was determined as 6.3.

On to CGAACTAGGTCAAAGGACAGTGACAGGCGACGTA, for which the PBM binding z-score stood at 9.48.

In the case of CGTACTAGGTCAAAGGACAGTGAAAGGCGACGTA, the PBM binding z-score stood at 9.06.

Take ATACGTAGGTTAGGGTCATTCAGAAAGTAGGGAA: the PBM binding z-score turned out to be 2.77.

As to ATATGTAGGTTAGGGTCATTAAGAAAGTAGGGAA, the PBM binding z-score was determined as 6.14.

On to CGAACTAGGTGACCAGGACAGTGAAGAGGTTGGA, for which the PBM binding z-score was found to be 1.94.

The sequence CGAACTAGGTCATAGGACAGTGAAAGGCGACGTA gave a PBM binding z-score of 7.72.

In turn, CGAGCTAGGTCAAAGGACAGTGAAAGGCGACGTA returned a PBM binding z-score of 5.95.

ATATGTAGGTGAGGGTCATTCAGAAAGTAGGGAA: the PBM binding z-score amounted to 6.5.

Take ATAGGTAGGTTAGGGTCATTCAGAAAGTAGGGAA: the PBM binding z-score came out at 4.2.

AGATGTAGGTTAGGGTCATTCAGAAAGTAGGGAA gave a PBM binding z-score of 5.81.

As for AAATGTAGGTTAGGGTCATTCAGAAAGTAGGGAA, the PBM binding z-score amounted to 6.92.

Sequence CGAACTAGGTCAAAGGAAAGTGAAAGGCGACGTA displayed a PBM binding z-score of 7.13.

The sequence CGAACTAGGTCACCAGGACATTGAAGAGGTTGGA gave a PBM binding z-score of 6.35.

CGAACTAGGTCAAAGGACAGTCAAAGGCGACGTA came in with a PBM binding z-score of 9.11.

For the sequence CGAAATAGGTCAAAGGACAGTGAAAGGCGACGTA, the PBM binding z-score stood at 8.72.

On to ATATGAAGGTTAGGGTCATTCAGAAAGTAGGGAA, for which the PBM binding z-score came out at 2.87.

ATATGTGGGTTAGGGTCATTCAGAAAGTAGGGAA yielded a PBM binding z-score of 5.8.

CGAACTAGGTCAAAGGACAGTAAAAGGCGACGTA: the PBM binding z-score came out at 8.57.

ATATGTAGGTTAGGGGCATTCAGAAAGTAGGGAA registered a PBM binding z-score of 4.77.

The sequence CGAACTAGGTCACCAGGCCAGTGAAGAGGTTGGA gave a PBM binding z-score of 6.44.

In turn, CGAACTAGGTCACCAAGACAGTGAAGAGGTTGGA gave a PBM binding z-score of 6.57.

A further assay deals with PPARg:RXRa DBDmut IVT, anti-RXR (DBD mutation: RXRa K156A/R161A, NR concentration 270 nM, RXRa partner concentration 90 nM). The assay is described as above. In short, it runs like this: as §1
CGAACTAGGTAACCAGGACAGTGAAGAGGTTGGA had a PBM binding z-score of 6.32.

In turn, CGAACTAGGTCAAAGGACAGTTAAAGGCGACGTA came in with a PBM binding z-score of 7.76.

CGAACTAGGTCAAAGGACAGTGCAAGGCGACGTA returned a PBM binding z-score of 7.81.

With CGAACTAGGTTACCAGGACAGTGAAGAGGTTGGA, the PBM binding z-score is 6.94.

Consider CGAACTAGGTCACCAGGAGAGTGAAGAGGTTGGA, for which the PBM binding z-score stood at 8.2.

ATATGTAGGTTAGGGTCATCCAGAAAGTAGGGAA showed a PBM binding z-score of 6.49.

CGAACTAGGTCACCCGGACAGTGAAGAGGTTGGA gave a PBM binding z-score of 8.23.

ATATGTAGGTTTGGGTCATTCAGAAAGTAGGGAA showed a PBM binding z-score of 2.79.

On to CGAACTAGGTCAAAGGACAGGGAAAGGCGACGTA, for which the PBM binding z-score came out at 7.68.

In turn, CGAACTAGGTCACAGGACAGTGAAAGGCGACGTA came in with a PBM binding z-score of 8.61.

CGAAATAGGTCACCAGGACAGTGAAGAGGTTGGA returned a PBM binding z-score of 7.94.

For the sequence CGAACTAGGTCGAAGGACAGTGAAAGGCGACGTA, the PBM binding z-score is 4.92.

For CGAACTAGTTCAAAGGACAGTGAAAGGCGACGTA, the PBM binding z-score was found to be 0.0129.

ATATGTAGGTTATGGTCATTCAGAAAGTAGGGAA: the PBM binding z-score was 6.83.

Sequence CGAACTAGGTTAAAGGACAGTGAAAGGCGACGTA yielded a PBM binding z-score of 6.46.

Consider CGAACTAGGTCAAAGGACAGAGAAAGGCGACGTA, for which the PBM binding z-score stood at 8.13.

CGAACTAGGTCACCAGGACAGTGATGAGGTTGGA: the PBM binding z-score was 7.98.

Regarding ATATGTAGGTTAGGGTCATGCAGAAAGTAGGGAA, the PBM binding z-score is 6.6.

CGAACTAGGTCAAAGGACAGTGACAGGCGACGTA showed a PBM binding z-score of 8.32.

As for CGTACTAGGTCAAAGGACAGTGAAAGGCGACGTA, the PBM binding z-score is 7.43.

Turning to ATACGTAGGTTAGGGTCATTCAGAAAGTAGGGAA, the PBM binding z-score came to 0.761.

Regarding ATATGTAGGTTAGGGTCATTAAGAAAGTAGGGAA, the PBM binding z-score was 6.33.

For CGAACTAGGTGACCAGGACAGTGAAGAGGTTGGA, the PBM binding z-score worked out at 7.15.

CGAACTAGGTCATAGGACAGTGAAAGGCGACGTA yielded a PBM binding z-score of 7.81.

Sequence CGAGCTAGGTCAAAGGACAGTGAAAGGCGACGTA registered a PBM binding z-score of 3.53.

For ATATGTAGGTGAGGGTCATTCAGAAAGTAGGGAA, the PBM binding z-score turned out to be 7.49.

Sequence ATAGGTAGGTTAGGGTCATTCAGAAAGTAGGGAA registered a PBM binding z-score of 3.34.

With AGATGTAGGTTAGGGTCATTCAGAAAGTAGGGAA, the PBM binding z-score turned out to be 5.84.

As to AAATGTAGGTTAGGGTCATTCAGAAAGTAGGGAA, the PBM binding z-score came to 7.33.

As to CGAACTAGGTCAAAGGAAAGTGAAAGGCGACGTA, the PBM binding z-score was 7.92.

In turn, CGAACTAGGTCACCAGGACATTGAAGAGGTTGGA gave a PBM binding z-score of 7.89.

Sequence CGAACTAGGTCAAAGGACAGTCAAAGGCGACGTA gave a PBM binding z-score of 8.1.

As for CGAAATAGGTCAAAGGACAGTGAAAGGCGACGTA, the PBM binding z-score was found to be 7.36.

ATATGAAGGTTAGGGTCATTCAGAAAGTAGGGAA gave a PBM binding z-score of 1.38.

ATATGTGGGTTAGGGTCATTCAGAAAGTAGGGAA showed a PBM binding z-score of 6.19.

Turning to CGAACTAGGTCAAAGGACAGTAAAAGGCGACGTA, the PBM binding z-score was 8.07.

On to ATATGTAGGTTAGGGGCATTCAGAAAGTAGGGAA, for which the PBM binding z-score turned out to be 6.62.

CGAACTAGGTCACCAGGCCAGTGAAGAGGTTGGA: the PBM binding z-score came to 8.23.

The sequence CGAACTAGGTCACCAAGACAGTGAAGAGGTTGGA had a PBM binding z-score of 7.83.
